# Assay results: the supplement of paper PMC6555819
# Legend:
# Assay in all cases: PBM binding z-score (relative to random genomic background probes); higher = stronger binding; sequences stand for … in GC…GCGATTGACAGCGTAGAATGAAGG
# [1] = system: FXR:RXRa (NR concentration 270 nM, RXRa partner concentration 90 nM)
# Method in brief: (§1)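 Binding buffer was PBS pH 7.4 with 2% milk, 0.02% Triton X-100, 1 mM DTT, 0.2 mg/mL BSA and 0.4 mg/ml salmon testes DNA. In it, ligand-free nuclear receptor dimers were incubated 1 h on custom Agilent 4×180K protein-binding microarrays carrying double-stranded probes. Antibodies against each partner (one per run) detected binding, and z-scores were calculated against random background probes after regression normalization of scanned fluorescence.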
# [2] = system: LXRa:RXRa (NR concentration 270 nM, RXRa partner concentration 90 nM)
# Method in brief: as §1
# [3] = system: LXRa homodimer (NR concentration 270 nM)
# Method in brief: as §1
# [4] = system: LXRb:RXRa (NR concentration 270 nM, RXRa partner concentration 90 nM)
# Method in brief: as §1
# [5] = system: LXRb homodimer (NR concentration 270 nM)
# Method in brief: as §1
# [6] = system: PPARa:RXRa (NR concentration 270 nM, RXRa partner concentration 90 nM)
# Method in brief: as §1
# [7] = system: PPARg:RXRa (NR concentration 180 nM, RXRa partner concentration 90 nM)
# Method in brief: as §1
# [8] = system: PPARg:RXRa 270nM:90nM, anti-RXR (NR concentration 270 nM, RXRa partner concentration 90 nM)
# Method in brief: as §1
# [9] = system: PPARg:RXRa 30nM:10nM, anti-RXR (NR concentration 30 nM, RXRa partner concentration 10 nM)
# Method in brief: as §1
# [10] = system: PPARg:RXRa 90nM:30nM, anti-RXR (NR concentration 90 nM, RXRa partner concentration 30 nM)
# Method in brief: as §1
sequence,measurement,setting,value
TCATATAGGGAAAGGTGAAAGTCGAACGATATGA,PBM binding z-score,[1],0.779
same,PBM binding z-score,[2],1.31
same,PBM binding z-score,[3],-0.25
same,PBM binding z-score,[4],1.43
same,PBM binding z-score,[5],-0.112
same,PBM binding z-score,[6],2.68
same,PBM binding z-score,[7],2.13
same,PBM binding z-score,[8],3.56
same,PBM binding z-score,[9],4.47
same,PBM binding z-score,[10],3.88
TCTTGTAGATCAAAGGTTAAGGAAGCCGAAGCCT,PBM binding z-score,[1],1.76
same,PBM binding z-score,[2],1.94
same,PBM binding z-score,[3],0.12
same,PBM binding z-score,[4],1.9
same,PBM binding z-score,[5],-0.272
same,PBM binding z-score,[6],4.8
same,PBM binding z-score,[7],7.91
same,PBM binding z-score,[8],7.99
same,PBM binding z-score,[9],7.63
same,PBM binding z-score,[10],8.41
CCGACTGGGGCATAAGGTTACCGTAAGCCAGCCC,PBM binding z-score,[1],0.834
same,PBM binding z-score,[2],0.933
same,PBM binding z-score,[3],-0.596
same,PBM binding z-score,[4],0.83
same,PBM binding z-score,[5],-1.46
same,PBM binding z-score,[6],2.03
same,PBM binding z-score,[7],2.33
same,PBM binding z-score,[8],3.5
same,PBM binding z-score,[9],1.26
same,PBM binding z-score,[10],3.13
TCTTGTAGATCGACAGGAGGTTAAGAAAGATCGA,PBM binding z-score,[1],-0.239
same,PBM binding z-score,[2],0.869
same,PBM binding z-score,[3],-0.338
same,PBM binding z-score,[4],0.656
same,PBM binding z-score,[5],-0.423
same,PBM binding z-score,[6],0.999
same,PBM binding z-score,[7],-0.276
same,PBM binding z-score,[8],1.14
same,PBM binding z-score,[9],2.24
same,PBM binding z-score,[10],1.55
ACTATTAGTTGAGACGACGGCAACCGATAGGTTG,PBM binding z-score,[1],-0.095
same,PBM binding z-score,[2],-0.329
same,PBM binding z-score,[3],-0.396
same,PBM binding z-score,[4],-0.449
same,PBM binding z-score,[5],0.14
same,PBM binding z-score,[6],-0.603
same,PBM binding z-score,[7],0.568
same,PBM binding z-score,[8],-0.326
same,PBM binding z-score,[9],-0.098
same,PBM binding z-score,[10],-0.21
CCTACTGGGCCAACGTCATTGATCAGTCAAAGCA,PBM binding z-score,[1],-0.18
same,PBM binding z-score,[2],-0.496
same,PBM binding z-score,[3],-0.262
same,PBM binding z-score,[4],-0.492
same,PBM binding z-score,[5],-0.8
same,PBM binding z-score,[6],0.419
same,PBM binding z-score,[7],0.876
same,PBM binding z-score,[8],0.556
same,PBM binding z-score,[9],-0.362
same,PBM binding z-score,[10],0.3
CGTCCAAAGTCAAGGTCAGTGAAAGAGACTCGAA,PBM binding z-score,[1],2.34
same,PBM binding z-score,[2],2.12
same,PBM binding z-score,[3],0.643
same,PBM binding z-score,[4],1.74
same,PBM binding z-score,[5],0.209
same,PBM binding z-score,[6],2.8
same,PBM binding z-score,[7],0.614
same,PBM binding z-score,[8],1.04
same,PBM binding z-score,[9],0.0766
same,PBM binding z-score,[10],0.615
CGAACGAGGGCCTGAGTTGATAGCAAATGCCGAT,PBM binding z-score,[1],-0.571
same,PBM binding z-score,[2],-0.754
same,PBM binding z-score,[3],-0.624
same,PBM binding z-score,[4],-0.612
same,PBM binding z-score,[5],-0.92
same,PBM binding z-score,[6],-0.663
same,PBM binding z-score,[7],0.336
same,PBM binding z-score,[8],-0.582
same,PBM binding z-score,[9],-0.305
same,PBM binding z-score,[10],-0.468
CGAACTACGTCAAGGACAGTGAATCTCCGCACGC,PBM binding z-score,[1],-0.000991
same,PBM binding z-score,[2],-0.458
same,PBM binding z-score,[3],0.0307
same,PBM binding z-score,[4],-0.729
same,PBM binding z-score,[5],-0.268
same,PBM binding z-score,[6],-0.387
same,PBM binding z-score,[7],0.65
same,PBM binding z-score,[8],-0.549
same,PBM binding z-score,[9],-0.403
same,PBM binding z-score,[10],-0.799
GCTTGAAGATCAAGGTTAAGAAAGACTAAGCTAA,PBM binding z-score,[1],0.0422
same,PBM binding z-score,[2],0.502
same,PBM binding z-score,[3],-0.466
same,PBM binding z-score,[4],0.434
same,PBM binding z-score,[5],-0.944
same,PBM binding z-score,[6],1.44
same,PBM binding z-score,[7],0.0751
same,PBM binding z-score,[8],0.707
same,PBM binding z-score,[9],0.116
same,PBM binding z-score,[10],0.552
GCGACTGGGGCATCAGCAGGTTACCTTAACTTAA,PBM binding z-score,[1],-0.0462
same,PBM binding z-score,[2],-0.17
same,PBM binding z-score,[3],-0.509
same,PBM binding z-score,[4],0.761
same,PBM binding z-score,[5],-0.96
same,PBM binding z-score,[6],1.16
same,PBM binding z-score,[7],0.496
same,PBM binding z-score,[8],0.878
same,PBM binding z-score,[9],-0.313
same,PBM binding z-score,[10],0.578
TAGCCTAGGTCAAATCGGGCCAGTATACGCTATA,PBM binding z-score,[1],5.06
same,PBM binding z-score,[2],4.49
same,PBM binding z-score,[3],0.78
same,PBM binding z-score,[4],3.26
same,PBM binding z-score,[5],0.87
same,PBM binding z-score,[6],4.1
same,PBM binding z-score,[7],2.33
same,PBM binding z-score,[8],2.88
same,PBM binding z-score,[9],0.735
same,PBM binding z-score,[10],2.01
CCTGCCAGGTCATGGTCAGCTAATCTACAGTATG,PBM binding z-score,[1],3.97
same,PBM binding z-score,[2],3.04
same,PBM binding z-score,[3],-0.0461
same,PBM binding z-score,[4],2.28
same,PBM binding z-score,[5],-0.151
same,PBM binding z-score,[6],3.94
same,PBM binding z-score,[7],2.04
same,PBM binding z-score,[8],2.5
same,PBM binding z-score,[9],0.448
same,PBM binding z-score,[10],1.27
CATTCAGGGTCAGCTAGGCCAGAGTAGGGACGGC,PBM binding z-score,[1],5.24
same,PBM binding z-score,[2],4.08
same,PBM binding z-score,[3],0.181
same,PBM binding z-score,[4],2.92
same,PBM binding z-score,[5],1.42
same,PBM binding z-score,[6],4.82
same,PBM binding z-score,[7],3.87
same,PBM binding z-score,[8],3.94
same,PBM binding z-score,[9],1.29
same,PBM binding z-score,[10],2.81
ACTATTAGTTGAGACGATGGCAACCGATAGGTTG,PBM binding z-score,[1],-0.242
same,PBM binding z-score,[2],-0.267
same,PBM binding z-score,[3],0.0381
same,PBM binding z-score,[4],-0.527
same,PBM binding z-score,[5],0.0838
same,PBM binding z-score,[6],-0.263
same,PBM binding z-score,[7],0.598
same,PBM binding z-score,[8],-0.0569
same,PBM binding z-score,[9],0.0135
same,PBM binding z-score,[10],-0.0627
GCATATAGGTAAGACAAGGTGAAAGTCCGATTGT,PBM binding z-score,[1],0.406
same,PBM binding z-score,[2],-0.0572
same,PBM binding z-score,[3],-0.498
same,PBM binding z-score,[4],-0.135
same,PBM binding z-score,[5],-0.674
same,PBM binding z-score,[6],1.06
same,PBM binding z-score,[7],0.917
same,PBM binding z-score,[8],0.84
same,PBM binding z-score,[9],0.112
same,PBM binding z-score,[10],0.746
CCTTACGGGTCAAGGTTCTAGCACGGGTGGTACG,PBM binding z-score,[1],5.14
same,PBM binding z-score,[2],3.35
same,PBM binding z-score,[3],-0.039
same,PBM binding z-score,[4],2.64
same,PBM binding z-score,[5],-0.204
same,PBM binding z-score,[6],4.86
same,PBM binding z-score,[7],4.7
same,PBM binding z-score,[8],5.18
same,PBM binding z-score,[9],2.28
same,PBM binding z-score,[10],4.24
TCATATAGGTAAAGCTGAAAGTCGAACGATATGA,PBM binding z-score,[1],0.358
same,PBM binding z-score,[2],0.331
same,PBM binding z-score,[3],-0.286
same,PBM binding z-score,[4],0.366
same,PBM binding z-score,[5],-0.268
same,PBM binding z-score,[6],0.995
same,PBM binding z-score,[7],0.806
same,PBM binding z-score,[8],1.97
same,PBM binding z-score,[9],3.45
same,PBM binding z-score,[10],2.72
CTACCAAGGTGACCAAGGTCGTTGATTACTATTC,PBM binding z-score,[1],0.954
same,PBM binding z-score,[2],0.863
same,PBM binding z-score,[3],0.0331
same,PBM binding z-score,[4],1.37
same,PBM binding z-score,[5],-0.415
same,PBM binding z-score,[6],1.82
same,PBM binding z-score,[7],0.763
same,PBM binding z-score,[8],0.769
same,PBM binding z-score,[9],-0.239
same,PBM binding z-score,[10],0.452
GCAGACAGGTGAAACGCAGGGAACTCAGGGTGGC,PBM binding z-score,[1],-0.391
same,PBM binding z-score,[2],-0.181
same,PBM binding z-score,[3],-0.294
same,PBM binding z-score,[4],-0.514
same,PBM binding z-score,[5],-1.21
same,PBM binding z-score,[6],0.613
same,PBM binding z-score,[7],0.488
same,PBM binding z-score,[8],-0.246
same,PBM binding z-score,[9],-0.526
same,PBM binding z-score,[10],-0.424
CCGACTGGGGCAGAAACGTTACCATACCATCCGG,PBM binding z-score,[1],-0.564
same,PBM binding z-score,[2],-0.949
same,PBM binding z-score,[3],-0.452
same,PBM binding z-score,[4],-0.779
same,PBM binding z-score,[5],-0.864
same,PBM binding z-score,[6],-1
same,PBM binding z-score,[7],0.724
same,PBM binding z-score,[8],-0.373
same,PBM binding z-score,[9],-0.314
same,PBM binding z-score,[10],-0.369
TCATATAGGTAAAACGTGAAAGTCGGTGTGGTAA,PBM binding z-score,[1],0.91
same,PBM binding z-score,[2],0.644
same,PBM binding z-score,[3],0.37
same,PBM binding z-score,[4],0.856
same,PBM binding z-score,[5],0.255
same,PBM binding z-score,[6],2.09
same,PBM binding z-score,[7],2.92
same,PBM binding z-score,[8],4.34
same,PBM binding z-score,[9],4.63
same,PBM binding z-score,[10],4.71
AGTCAAAGTTCACTAGGTAGCGTAAGATTCAGCT,PBM binding z-score,[1],5.23
same,PBM binding z-score,[2],5.4
same,PBM binding z-score,[3],3.04
same,PBM binding z-score,[4],2.9
same,PBM binding z-score,[5],0.743
same,PBM binding z-score,[6],4.13
same,PBM binding z-score,[7],6.27
same,PBM binding z-score,[8],6.17
same,PBM binding z-score,[9],2.76
same,PBM binding z-score,[10],5.22
ACTATTAGTTGACTTACGGCAACCGATACGACGC,PBM binding z-score,[1],0.213
same,PBM binding z-score,[2],0.066
same,PBM binding z-score,[3],0.174
same,PBM binding z-score,[4],0.412
same,PBM binding z-score,[5],0.908
same,PBM binding z-score,[6],-0.179
same,PBM binding z-score,[7],1.09
same,PBM binding z-score,[8],0.0509
same,PBM binding z-score,[9],0.212
same,PBM binding z-score,[10],0.113
